Measured values published in PubChem BioAssay (NCI).
Compounds without any hit were thinned out: in the full panel of roughly 83,000, 20% have a hit.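 Each cell line was grown in a 96-well plate and treated with one concentration of compound for 48 hours. Values below 10 were considered active.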 Active and inactive are the calls of the source.

Columns and labels:
Experiment in all cases: NCI-60 one-dose screen, 48 h (100 = growth as untreated, 0 = no growth, -100 = all killed)
Details in all cases: 10 µM unless noted
NCI-H23 lung = system: NCI-H23 lung
NCI-H226 lung = system: NCI-H226 lung
NCI-H322M lung = system: NCI-H322M lung
HOP-62 NSCLC = system: HOP-62 NSCLC
NCI-H460 lung = system: NCI-H460 lung
HOP-92 NSCLC = system: HOP-92 NSCLC
NCI-H522 lung = system: NCI-H522 lung
A549/ATCC NSCLC = system: A549/ATCC NSCLC
786-0 renal = system: 786-0 renal
COLO 205 colon = system: COLO 205 colon

Measured: growth

O=S(=O)(NCCCNc1cc(-c2cn(-c3ccccc3)nc2-c2cccc(O)c2)ccn1)c1ccc(Cl)cc1
inactive: NCI-H23 lung 33.1% | NCI-H226 lung 24.8% | NCI-H322M lung 25.2% | HOP-62 NSCLC 29.1% | NCI-H460 lung 10.9% | NCI-H522 lung 20.2% | A549/ATCC NSCLC 18.8%
active: HOP-92 NSCLC -6.58% | 786-0 renal -11.8% | COLO 205 colon -68.5%

COc1cc(Cn2c(SCC(=O)Nc3ccc(Cl)cc3)nc3ccccc3c2=O)cc(OC)c1OC
inactive: NCI-H23 lung 73% | NCI-H226 lung 39.1% | NCI-H322M lung 64.4% | HOP-62 NSCLC 54% | NCI-H460 lung 17.7% | NCI-H522 lung 40.9% | A549/ATCC NSCLC 64.9% | COLO 205 colon 92.9%
active: HOP-92 NSCLC -20.8% | 786-0 renal -11%

COc1cc(CNC(=O)CSc2nc3ccccc3c(=O)n2Cc2cc(OC)c(OC)c(OC)c2)cc(OC)c1OC
inactive: NCI-H23 lung 105% | NCI-H226 lung 94.5% | NCI-H322M lung 95.4% | HOP-62 NSCLC 94% | NCI-H460 lung 108% | HOP-92 NSCLC 106% | NCI-H522 lung 81.2% | A549/ATCC NSCLC 97% | 786-0 renal 101% | COLO 205 colon 105%

CN1C(=O)[C@H]2c3c1cccc3[C@@]13NC(=O)O[C@H]1[C@H](CCC3(C)C)C2(C)C
inactive: NCI-H23 lung 103% | NCI-H226 lung 95.2% | NCI-H322M lung 108% | HOP-62 NSCLC 96% | NCI-H460 lung 105% | HOP-92 NSCLC 81.9% | NCI-H522 lung 92.6% | A549/ATCC NSCLC 93.7% | 786-0 renal 96.6% | COLO 205 colon 107%

COc1c(NC[C@H]2OC(O)[C@H](O)[C@@H](O)[C@@H]2O)c(=O)c1=O (stereo not given in full)
inactive: NCI-H23 lung 97% | NCI-H226 lung 98.3% | NCI-H322M lung 98% | HOP-62 NSCLC 102% | NCI-H460 lung 104% | HOP-92 NSCLC 95.6% | NCI-H522 lung 114% | A549/ATCC NSCLC 94.2% | 786-0 renal 102% | COLO 205 colon 112%

CCN(C(=O)c1cc2ncccc2[nH]1)[C@H]1CCC[C@@H](NCc2cccc(F)c2)C1
inactive: NCI-H23 lung 97.4% | NCI-H226 lung 101% | NCI-H322M lung 80.6% | HOP-62 NSCLC 105% | NCI-H460 lung 105% | HOP-92 NSCLC 92.1% | NCI-H522 lung 89.8% | A549/ATCC NSCLC 102% | 786-0 renal 110% | COLO 205 colon 18.7%

Cc1ccnc2nc(C(=O)OCC(=O)Nc3ccc(-c4ccccc4)cc3)nn12
inactive: NCI-H23 lung 99.5% | NCI-H226 lung 110% | NCI-H322M lung 112% | HOP-62 NSCLC 94.5% | NCI-H460 lung 119% | HOP-92 NSCLC 69.7% | NCI-H522 lung 107% | A549/ATCC NSCLC 99.3% | 786-0 renal 99.8% | COLO 205 colon 104%

COc1cc(/C=C\c2cc(OC)c(OC)c(OC)c2)cc(N/C=C\C(=O)c2c[nH]c3ccccc23)c1OC
inactive: NCI-H23 lung 60.5% | NCI-H226 lung 65.5% | NCI-H322M lung 80.4% | HOP-62 NSCLC 83% | NCI-H460 lung 82.6% | HOP-92 NSCLC 48.4% | A549/ATCC NSCLC 84.3%
active: NCI-H522 lung -76.9% | 786-0 renal -5.56% | COLO 205 colon -77.2%

CCN(CC)c1cc(/C=C/c2ccc(OC)c(OC)c2)nc2cc(F)c(F)cc12
inactive: NCI-H226 lung 24.6% | NCI-H322M lung 90.9% | NCI-H460 lung 84.9% | NCI-H522 lung 33.9% | A549/ATCC NSCLC 64.8% | COLO 205 colon 105%
active: NCI-H23 lung -2.87% | HOP-62 NSCLC -78.8% | HOP-92 NSCLC -53.2% | 786-0 renal -18.7%

COc1cccc(-n2cc(-c3nc(Cl)c4ccccc4n3)nn2)c1
inactive: NCI-H23 lung 100% | NCI-H226 lung 111% | NCI-H322M lung 102% | HOP-62 NSCLC 125% | NCI-H460 lung 107% | HOP-92 NSCLC 101% | NCI-H522 lung 83.2% | A549/ATCC NSCLC 92.7% | 786-0 renal 97.8% | COLO 205 colon 98.8%

O=C1c2ccccc2C(=O)c2c(N=Nc3sc(=O)[nH]c3S)cccc21
inactive: NCI-H23 lung 96.3% | NCI-H226 lung 110% | NCI-H322M lung 99% | HOP-62 NSCLC 99.3% | NCI-H460 lung 95.9% | HOP-92 NSCLC 92.9% | NCI-H522 lung 83.1% | A549/ATCC NSCLC 98.1% | 786-0 renal 107% | COLO 205 colon 98.9%

Clc1cccc(Cl)c1Cn1c(-c2cncs2)nc2ccccc21
inactive: NCI-H23 lung 71% | NCI-H226 lung 88.6% | NCI-H322M lung 87.5% | HOP-62 NSCLC 97% | NCI-H460 lung 101% | HOP-92 NSCLC 71% | NCI-H522 lung 76.6% | A549/ATCC NSCLC 73.1% | 786-0 renal 87.6% | COLO 205 colon 99.5%

CC1=NN2C(=NC3=C(CCC/C3=C\c3ccc(Cl)cc3)C2c2ccc(Cl)cc2)S1 (stereo not given)
inactive: NCI-H23 lung 97.8% | NCI-H226 lung 101% | NCI-H322M lung 104% | HOP-62 NSCLC 115% | NCI-H460 lung 101% | HOP-92 NSCLC 77.9% | NCI-H522 lung 83.3% | A549/ATCC NSCLC 87% | 786-0 renal 97.2% | COLO 205 colon 109%

CC(C)C[C@H](NC(=O)[C@H](Cc1ccccc1)n1ccc(N2CCCCC2)cc1=O)B(O)O
inactive: NCI-H23 lung 19.7% | NCI-H322M lung 70.7% | HOP-62 NSCLC 13.1% | NCI-H460 lung 34.7% | A549/ATCC NSCLC 19% | 786-0 renal 28% | COLO 205 colon 28.9%
active: NCI-H226 lung -68.7% | HOP-92 NSCLC -10.1% | NCI-H522 lung -7.97%

CC/C=C\C[C@H](O)C/C=C1/C(=O)C(Cl)=C[C@@H]1C/C=C\CCCC(=O)OC
active: NCI-H23 lung -43.8% | NCI-H226 lung -10.9% | HOP-62 NSCLC -27.1% | NCI-H460 lung -31.6% | HOP-92 NSCLC -31.3% | NCI-H522 lung -67.1% | A549/ATCC NSCLC 4.38% | 786-0 renal -40.8% | COLO 205 colon -61.6%
inactive: NCI-H322M lung 31.8%

COC(=O)c1cc(-c2cccs2)c(C#N)c(N)c1C#N
inactive: NCI-H23 lung 96.7% | NCI-H226 lung 101% | NCI-H322M lung 99.8% | HOP-62 NSCLC 90.3% | NCI-H460 lung 104% | HOP-92 NSCLC 94.2% | NCI-H522 lung 95.4% | A549/ATCC NSCLC 101% | 786-0 renal 100% | COLO 205 colon 109%

COc1cc(/C=C/C(=O)c2ccccc2O)ccc1OCCCOc1cc2c(cc1OC)C(=O)N1CCC[C@H]1C=N2
active: NCI-H23 lung 3.19% | NCI-H226 lung -3.94% | NCI-H322M lung -10.6% | HOP-62 NSCLC 9.86% | NCI-H460 lung -18.1% | HOP-92 NSCLC -27.4% | NCI-H522 lung -9.43% | A549/ATCC NSCLC 6.93% | 786-0 renal -44.8% | COLO 205 colon -3.82%

CCSc1nnc(NC(=O)Cc2ccc(Cl)cc2)s1
inactive: NCI-H23 lung 99.1% | NCI-H226 lung 104% | NCI-H322M lung 112% | HOP-62 NSCLC 102% | NCI-H460 lung 123% | HOP-92 NSCLC 89.4% | NCI-H522 lung 107% | A549/ATCC NSCLC 106% | 786-0 renal 100% | COLO 205 colon 108%

Cc1nc(Nc2cccnc2)sc1C(=O)/C=C/c1ccc(Cl)cc1
inactive: NCI-H23 lung 92.8% | NCI-H226 lung 62.5% | NCI-H322M lung 32.1% | HOP-62 NSCLC 15.6% | NCI-H460 lung 70.6% | HOP-92 NSCLC 92% | NCI-H522 lung 44.7% | A549/ATCC NSCLC 26.5% | 786-0 renal 12.3% | COLO 205 colon 43.8%

CC(C)CCC[C@@H](C)[C@H]1CC[C@H]2[C@@H]3CC[C@H]4C/C(=N/O)CC[C@]4(C)[C@H]3CC[C@]12C
inactive: NCI-H23 lung 107% | NCI-H226 lung 92.1% | NCI-H322M lung 103% | HOP-62 NSCLC 92.8% | NCI-H460 lung 106% | HOP-92 NSCLC 101% | NCI-H522 lung 104% | A549/ATCC NSCLC 73.1% | 786-0 renal 102% | COLO 205 colon 108%

CCN1C(=O)N(CC)C2C1NN=c1s/c(=C\c3ccccn3)c(=O)n12 (stereo not given)
inactive: NCI-H23 lung 34.5% | NCI-H226 lung 92.2% | NCI-H322M lung 45.8% | HOP-62 NSCLC 11.6% | HOP-92 NSCLC 37.3% | NCI-H522 lung 15.1% | A549/ATCC NSCLC 32.5% | 786-0 renal 22.3%
active: NCI-H460 lung 8.89% | COLO 205 colon -2.81%
